Where “and” joins values, the source holds several entries; their conditions need not be identical. Equal entries are not always repeated. Inconclusive results are not listed. Where a call stands in place of a potency, no number is given. The source holds several records for some structures; these can differ, active in one and inactive in another. Calls of active or inactive are those of the source. Calls come from the whole dose curve; as a rule, active = well fitted curve in the direction sought with a large enough effect in the repeat runs; inconclusive = weak or mixed curves; inactive = no such curve, though single readings can be large; an effect the other way counts as inactive or inconclusive.
Assay: A CellTox Green Cytotoxicity Assay to monitor cytotoxicity in HepG2 cells - 8 hour (AID 1224890); note: nearly all actives have a fitted effect of over 45% in size; note: potency is the fitted concentration of half-maximal effect
Details: CellTox Green fluorescence; series mostly up to 76.8 µM; cytotoxicity increase: at the top concentration
Outline: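 Using 1536-well format, dye-containing HepG2 suspension was seeded, allowed 5 h at 37 C/5% CO2, dosed by pintool with compounds, positive and negative controls, and imaged for fluorescence across 40 h.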
With `O=C(CCl)c1ccccc1` the Potency was “inactive”. In the case of `CCOP(=S)(OCC)O/N=C(\C#N)c1ccccc1`, the Potency is reported as “inactive”. With `NC(=S)Nc1ccccc1` the Potency was 55.9 µM (active) and inactive. In the case of `O=S(=O)(Oc1ccc(Cl)cc1)c1ccc(Cl)cc1`, the Potency is reported as “inactive”. With `CN(C)C(=O)Nc1ccc(Cl)cc1` the Potency was “inactive”. For `c1ccc(-c2cccc(-c3ccccc3)c2)cc1`, the Potency was “inactive”. For `C1=Cc2cccc3cccc1c23`, the Potency was “inactive”. In the case of `COC(=O)c1sccc1S(=O)(=O)NC(=O)Nc1nc(C)nc(OC)n1`, the Potency is reported as “inactive”. With `Oc1cc(Cl)c(Cl)cc1Cl` the Potency was “inactive”. For `c1nc[nH]n1`, the Potency was “inactive”. With `Nc1ccc(Cl)c(Cl)c1` the Potency was “inactive”. With `CCCCCCCCC(=O)NCc1ccc(O)c(OC)c1` the Potency was “inactive”. With `C=CCN(CC=C)C(=O)C(Cl)Cl` the Potency was “inactive”. With `CCC(C)(c1ccc(O)cc1)c1ccc(O)cc1` the Potency was “inactive”. With `NCc1cccnc1` the Potency was “inactive”. With `CCOc1cc(C=O)ccc1O` the Potency was “inactive”. In the case of `CCN(N=O)C(N)=O`, the Potency is reported as “inactive”. For `O=C1C=CC(=O)C=C1`, the Potency was “inactive”. In the case of `CCCCCc1cc(O)cc(O)c1`, the Potency is reported as “inactive and 38.9 µM (active)”. With `CNC(=O)Oc1cccc2c1OC(C)(C)O2` the Potency was “inactive”. With `N[C@@H](Cc1ccc(N(CCCl)CCCl)cc1)C(=O)O` the Potency was “inactive”. In the case of `Oc1cc(Cl)ccc1Oc1ccc(Cl)cc1Cl`, the Potency is reported as 22.4 µM (active) and 16.9 µM (active). In the case of `O=c1oc2ccccc2c(O)c1C(CC(O)c1ccc(-c2ccc(Br)cc2)cc1)c1ccccc1` (centres undefined), the Potency is reported as “inactive”. With `Nc1cccnc1` the Potency was “inactive”. With `C#C[C@]1(O)CC[C@H]2[C@@H]3CCC4=CC(=O)CC[C@]4(C)[C@H]3CC[C@@]21C` the Potency was “inactive”. In the case of `C[C@]12CCC(=O)C(O)=C1CC[C@@H]1[C@@H]2CC[C@]2(C)C(=O)CC[C@@H]12`, the Potency is reported as “inactive”. In the case of `Cc1ccccc1[N+](=O)[O-]`, the Potency is reported as “inactive”. In the case of `O=P(O)(O)CCCl`, the Potency is reported as “inactive”. In the case of `c1ccc(N=Nc2ccccc2)cc1`, the Potency is reported as “inactive”. With `COc1ccc(C(CN(C)C)C2(O)CCCCC2)cc1` (centres undefined) the Potency was “inactive”. In the case of `CCN(CC)N=O`, the Potency is reported as “inactive”. With `C=CC(=O)OCCO` the Potency was “inactive”. For `S=C1NCCN1`, the Potency was “inactive”. With `CC(O)CCO` (centres undefined) the Potency was “inactive”. For `O=Cc1ccco1`, the “cytotoxicity increase” value was -5.74% (inactive). In the case of `CCCCCCOC(=O)c1ccccc1C(=O)OCCCCCC`, the Potency is reported as “inactive”. For `ClC1C(Cl)C(Cl)C(Cl)C(Cl)C1Cl` (centres undefined), the Potency was “inactive”. For `C[C@]12CCC(=O)C[C@@H]1CC[C@@H]1[C@@H]2CC[C@]2(C)[C@@H](O)CC[C@@H]12`, the Potency was “inactive”.

Assay: qHTS assay to identify small molecule antagonists of the estrogen receptor alpha (ER-alpha) signaling pathway using the BG1 cell line in the presence of 0.1 nM 17-beta-estradiol - cell viability counter screen (AID 1259241); note: nearly all actives have a fitted effect of over 40% in size
Details: VM7Luc4E2 (BG1) viability, CellTiter-Fluor protease, 22 h, 0.1 nM estradiol agonist added; series mostly up to 92.4 µM; activity change, negative = cytotoxicity: at the top concentration
Outline: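 In this screen, hormone-deprived VM7Luc4E2 cells were seeded at 4,000 per well, dosed with compound and 0.1 nM estradiol final, and incubated 22 hr at 37C and 5% CO2; fluorogenic live-cell protease signal reported viability.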
With `O=C(CCl)c1ccccc1` the Potency was “inactive”. For `CCOP(=S)(OCC)O/N=C(\C#N)c1ccccc1`, the Potency was “inactive”. For `NC(=S)Nc1ccccc1`, the Potency was “inactive”. With `O=S(=O)(Oc1ccc(Cl)cc1)c1ccc(Cl)cc1` the Potency was “inactive”. With `CN(C)C(=O)Nc1ccc(Cl)cc1` the Potency was “inactive”. For `c1ccc(-c2cccc(-c3ccccc3)c2)cc1`, the Potency was “inactive”. For `C1=Cc2cccc3cccc1c23`, the Potency was “inactive”. For `COC(=O)c1sccc1S(=O)(=O)NC(=O)Nc1nc(C)nc(OC)n1`, the Potency was “inactive”. With `Oc1cc(Cl)c(Cl)cc1Cl` the Potency was “inactive”. With `c1nc[nH]n1` the Potency was “inactive”. With `Nc1ccc(Cl)c(Cl)c1` the Potency was “inactive”. With `CCCCCCCCC(=O)NCc1ccc(O)c(OC)c1` the Potency was “inactive”. For `C=CCN(CC=C)C(=O)C(Cl)Cl`, the Potency was “inactive”. With `CCC(C)(c1ccc(O)cc1)c1ccc(O)cc1` the Potency was “inactive”. With `NCc1cccnc1` the Potency was “inactive”. For `CCOc1cc(C=O)ccc1O`, the Potency was “inactive”. In the case of `CCN(N=O)C(N)=O`, the Potency is reported as “inactive”. For `O=C1C=CC(=O)C=C1`, the Potency was “inactive”. With `CCCCCc1cc(O)cc(O)c1` the Potency was “inactive”. In the case of `CNC(=O)Oc1cccc2c1OC(C)(C)O2`, the Potency is reported as “inactive”. In the case of `N[C@@H](Cc1ccc(N(CCCl)CCCl)cc1)C(=O)O`, the Potency is reported as “inactive”. For `Oc1cc(Cl)ccc1Oc1ccc(Cl)cc1Cl`, the “activity change, negative = cytotoxicity” value was -19.4% [at 42.5 µM] (inactive). With `O=c1oc2ccccc2c(O)c1C(CC(O)c1ccc(-c2ccc(Br)cc2)cc1)c1ccccc1` (centres undefined) the Potency was “inactive”. For `Nc1cccnc1`, the Potency was “inactive”. In the case of `C#C[C@]1(O)CC[C@H]2[C@@H]3CCC4=CC(=O)CC[C@]4(C)[C@H]3CC[C@@]21C`, the Potency is reported as “inactive”. In the case of `C[C@]12CCC(=O)C(O)=C1CC[C@@H]1[C@@H]2CC[C@]2(C)C(=O)CC[C@@H]12`, the Potency is reported as “inactive”. In the case of `Cc1ccccc1[N+](=O)[O-]`, the Potency is reported as “inactive”. With `O=P(O)(O)CCCl` the Potency was “inactive”. In the case of `c1ccc(N=Nc2ccccc2)cc1`, the Potency is reported as “inactive”. With `COc1ccc(C(CN(C)C)C2(O)CCCCC2)cc1` (centres undefined) the Potency was “inactive”. For `CCN(CC)N=O`, the Potency was “inactive”. With `C=CC(=O)OCCO` the Potency was “inactive”. With `S=C1NCCN1` the Potency was “inactive”. For `CC(O)CCO` (centres undefined), the Potency was “inactive”. In the case of `O=Cc1ccco1`, the Potency is reported as “inactive”. For `CCCCCCOC(=O)c1ccccc1C(=O)OCCCCCC`, the Potency was “inactive”. With `ClC1C(Cl)C(Cl)C(Cl)C(Cl)C1Cl` (centres undefined) the Potency was “inactive”. In the case of `C[C@]12CCC(=O)C[C@@H]1CC[C@@H]1[C@@H]2CC[C@]2(C)[C@@H](O)CC[C@@H]12`, the Potency is reported as “inactive”.

Assay: qHTS assay to identify small molecule antagonists of the androgen receptor (AR) signaling pathway using the MDA cell line in the presence of 0.5 nM R1881 - cell viability counter screen (AID 1259242); note: nearly all actives have a fitted effect of over 45% in size; note: potency is the fitted concentration of half-maximal effect
Details: MDA-kb2 viability, CellTiter-Fluor protease fluorescence, 16 h; series mostly up to 92.4 µM; viability change, negative = cytotoxic: at the top concentration
Outline: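 Viability of MDA-kb2 cells was multiplexed with the luciferase AR readout; after 16 hr with compounds and R1881 at 0.5 nM final, CellTiter-Fluor fluorescence was recorded.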
For `O=C(CCl)c1ccccc1`, the Potency was “inactive”. With `CCOP(=S)(OCC)O/N=C(\C#N)c1ccccc1` the Potency was “inactive”. For `NC(=S)Nc1ccccc1`, the “viability change, negative = cytotoxic” value was -1.4% (inactive). For `O=S(=O)(Oc1ccc(Cl)cc1)c1ccc(Cl)cc1`, the Potency was “inactive”. In the case of `CN(C)C(=O)Nc1ccc(Cl)cc1`, the Potency is reported as “inactive”. For `c1ccc(-c2cccc(-c3ccccc3)c2)cc1`, the Potency was “inactive”. With `C1=Cc2cccc3cccc1c23` the Potency was “inactive”. For `COC(=O)c1sccc1S(=O)(=O)NC(=O)Nc1nc(C)nc(OC)n1`, the Potency was “inactive”. For `Oc1cc(Cl)c(Cl)cc1Cl`, the Potency was “inactive”. With `c1nc[nH]n1` the Potency was “inactive”. With `Nc1ccc(Cl)c(Cl)c1` the Potency was “inactive”. With `CCCCCCCCC(=O)NCc1ccc(O)c(OC)c1` the Potency was “inactive”. In the case of `C=CCN(CC=C)C(=O)C(Cl)Cl`, the Potency is reported as “inactive”. In the case of `CCC(C)(c1ccc(O)cc1)c1ccc(O)cc1`, the Potency is reported as “inactive”. In the case of `NCc1cccnc1`, the Potency is reported as “inactive”. With `CCOc1cc(C=O)ccc1O` the Potency was “inactive”. In the case of `CCN(N=O)C(N)=O`, the Potency is reported as “inactive”. For `O=C1C=CC(=O)C=C1`, the Potency was “inactive”. With `CCCCCc1cc(O)cc(O)c1` the Potency was “inactive”. For `CNC(=O)Oc1cccc2c1OC(C)(C)O2`, the Potency was “inactive”. In the case of `N[C@@H](Cc1ccc(N(CCCl)CCCl)cc1)C(=O)O`, the Potency is reported as “inactive”. For `Oc1cc(Cl)ccc1Oc1ccc(Cl)cc1Cl`, the Potency was 31.4 µM (active). For `O=c1oc2ccccc2c(O)c1C(CC(O)c1ccc(-c2ccc(Br)cc2)cc1)c1ccccc1` (centres undefined), the Potency was “inactive”. With `Nc1cccnc1` the Potency was “inactive”. For `C#C[C@]1(O)CC[C@H]2[C@@H]3CCC4=CC(=O)CC[C@]4(C)[C@H]3CC[C@@]21C`, the Potency was “inactive”. For `C[C@]12CCC(=O)C(O)=C1CC[C@@H]1[C@@H]2CC[C@]2(C)C(=O)CC[C@@H]12`, the Potency was “inactive”. In the case of `Cc1ccccc1[N+](=O)[O-]`, the Potency is reported as “inactive”. In the case of `O=P(O)(O)CCCl`, the Potency is reported as “inactive”. For `c1ccc(N=Nc2ccccc2)cc1`, the Potency was “inactive”. For `COc1ccc(C(CN(C)C)C2(O)CCCCC2)cc1` (centres undefined), the Potency was “inactive”. For `CCN(CC)N=O`, the Potency was “inactive”. In the case of `C=CC(=O)OCCO`, the Potency is reported as “inactive”. In the case of `S=C1NCCN1`, the Potency is reported as “inactive”. In the case of `CC(O)CCO` (centres undefined), the Potency is reported as “inactive”. With `O=Cc1ccco1` the Potency was “inactive”. For `CCCCCCOC(=O)c1ccccc1C(=O)OCCCCCC`, the Potency was “inactive”. In the case of `ClC1C(Cl)C(Cl)C(Cl)C(Cl)C1Cl` (centres undefined), the Potency is reported as “inactive”. In the case of `C[C@]12CCC(=O)C[C@@H]1CC[C@@H]1[C@@H]2CC[C@]2(C)[C@@H](O)CC[C@@H]12`, the Potency is reported as “inactive”.

Source: PubChem BioAssay (Tox21)
